Measured values published in PubChem BioAssay AID652039 (The Scripps Research Institute Molecular Screening Center, 2013).
In all, about 370,000 compounds went through this assay and about 3,300 (0.89%) were called active. This is one part of a sample in which actives are shown more often than they occur. A number with no mark means an inactive call.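 Rule for the calls: active = activation above the mean of all tested compounds plus 3 SD, computed per campaign excluding outliers beyond control limits (cut at about 13% in these data); inactive = the rest.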

Molecular target: Kallikrein-7 (Homo sapiens) (UniProt P49862)
Test: activation of human kallikrein-7 proenzyme – biochemical, fluorescence intensity, primary screen (AID 652039)
Conditions: purified proKLK7, EDANS-DABCYL substrate fluorescence; at 7 µM; hits give high values

Chain of Kallikrein-7 (Homo sapiens) (P49862 whole entry, looked up): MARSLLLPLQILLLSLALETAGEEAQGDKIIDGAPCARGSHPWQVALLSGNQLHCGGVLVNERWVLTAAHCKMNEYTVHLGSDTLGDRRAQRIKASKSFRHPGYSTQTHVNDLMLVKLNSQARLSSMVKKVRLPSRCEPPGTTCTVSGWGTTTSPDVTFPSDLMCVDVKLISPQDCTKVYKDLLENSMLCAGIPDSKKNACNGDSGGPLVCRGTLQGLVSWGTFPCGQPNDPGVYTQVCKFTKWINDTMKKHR

Structure (SMILES) | activation
C[C@H]1CN([C@@H](C)CO)C(=O)CCCn2nncc2CO[C@H]1CN(C)C(=O)Oc1ccccc1 | -0.02%
CCOC(=O)c1c(N)n(CCN2CCOCC2)c2nc3ccccc3nc12 | 27.2% (active)
COc1ccccc1C1=NCc2nnc(CSC)n2-c2ccc(Cl)cc21 | -0.06%
CCN(CC)C(=O)[C@@H]1C=C2c3cccc4[nH]c(Br)c(c34)C[C@H]2N(C)C1 | -1.09%
Cc1cc(N2CCNC[C@@H]2C)ccc1N1CC[C@H](O)C1 | 1.32%
COc1cc(Cn2c(N)c(C(=O)NCc3ccco3)c3nc4ccccc4nc32)cc(OC)c1OC | -1.84%
COc1ccc(C(=O)CC2C(=O)N(C)C(=O)N(C)C2=O)cc1 | -0.07%
COC(=O)COc1cc(C)cc2oc(=O)c3c(c12)CCCC3 | 14.7% (active)
c1ccc(CCN2CCC3(CC2)OCCO3)cc1 | 0.24%
CCC(C)NC1(c2ccccc2)CCCCC1 (stereo not given) | 0.13%
COc1ccc(-c2nn(CCC#N)cc2C(=O)O)cc1 | -0.57%
COc1ccc2c(c1)[C@@]13CCCCC1[C@@H](C2)NCC3 (stereo not given in full) | 0.08%
CS(=O)(=O)N1CCC2CCNC2C1 (stereo not given) | -0.49%
Cc1cc(OCc2cc(C(=O)O)oc2C)c2c3c(c(=O)oc2c1)CCCC3 | 9.69%
Clc1ccc([C@@H]2CC3CCC2N3)cn1 (stereo not given in full) | 0.62%
COc1cc(OC)cc(C(=O)NCCN2CCC3(CC2)C(=O)NCN3c2ccccc2)c1 | 0.06%
COc1cccc(-c2nc3ccc(N4CCN(C)CC4)cc3[nH]2)c1 | 68.7% (active)
COP(=O)(Sc1ccccc1)C(Cc1ccccc1)NC(=O)OCc1ccccc1 (stereo not given) | 0.08%
Cc1ccccc1CCC[C@@H](CC1CCCCC1)CN(C)C(=O)Oc1ccccc1 | 0.38%
CCOc1ccc(-c2cc(C)[n+](CCN(CC)CC)c(-c3ccc(OCC)cc3)c2)cc1 | 44.7% (active)
c1ccc2sc(C3CCCNC3)nc2c1 (stereo not given) | 0.61%
O=S(=O)(c1ccccc1)N1CCC2CCNC2C1 (stereo not given) | -0.08%
Brc1ccc2c(c1)CNCc1cnnn1-2 | 0.31%
Cc1nc2ccc(N3CCN(C)CC3)cc2nc1C | 83.6% (active)
O=C(OCCN1CCOCC1)C1(c2ccccc2)CCCC1 | 0.22%
